Test results as given in PubChem BioAssay (NCATS).
Inconclusive results are not listed. Active and inactive are the calls of the source. Unless noted, calls come from the whole dose curve; as a rule, active = well fitted curve in the direction sought with a large enough effect; inconclusive = small, poorly fitted or top-dose-only effect, or another doubt; inactive = no such curve, though single readings can be large; an effect the other way counts as inactive or inconclusive.

Tests used:
[1] = molecular target: Cytochrome P450 2D6 (Homo sapiens) (UniProt P10635); test: Cytochrome P450 family 2 subfamily D member 6 (CYP2D6) small molecule antagonists: luciferase biochemical (cell-free) qHTS assay (AID 1645840; active = well fitted curve in the direction sought with a large enough effect in the repeat runs; an effect the other way counts as inactive or inconclusive; note: nearly all actives have a fitted effect of over 55% in size; note: potency is the fitted concentration of half-maximal effect; for activity change, negative = inhibition: series mostly up to about 57 µM; % is set by controls: 0 for no effect and ±100 for the full control effect)
Method in brief: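 P450-Glo CYP2D6 system: proluciferin substrate converted by enzyme to luciferin, read by luminescence proportional to activity. Enzyme-substrate mix with compound 10 min at room temperature, then NADPH regeneration 1 h before detection reagent.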

[2] = molecular target: Cytochrome P450 2C9 (Homo sapiens) (UniProt P11712); test: Cytochrome P450 family 2 subfamily C member 9 (CYP2C9) small molecule antagonists: luciferase biochemical (cell-free) qHTS assay (AID 1645842; active = well fitted curve in the direction sought with a large enough effect in the repeat runs; an effect the other way counts as inactive or inconclusive; note: nearly all actives have a fitted effect of over 55% in size; note: potency is the fitted concentration of half-maximal effect; for activity change, negative = inhibition: series mostly up to about 57 µM; % is set by controls: 0 for no effect and ±100 for the full control effect)
Method in brief: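 P450-Glo CYP2C9 system: proluciferin substrate with enzyme in mix containing 0.4% BSA, 10 min at room temperature, then NADPH regeneration solution added and incubated 1 h at 37C. Detection reagent stopped reaction; luminescence read after 20 min as RLU.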

[3] = Primary qHTS for inhibitors of nuclear receptor binding SET domain protein 2 (NSD2) in an isogenic RCH-ACV NSD2 p.E1099K mutant (9B) (AID 1645876); note: nearly all actives have a fitted effect of over 70% in size; note: potency is the fitted concentration of half-maximal effect; for activity change, negative = viability loss: % is set by controls: 0 for no effect and ±100 for the full control effect
[4] = Primary qHTS for inhibitors of nuclear receptor binding SET domain protein 2 (NSD2) in an RCH-ACV wild type WT cells (2C) (AID 1645877); note: nearly all actives have a fitted effect of over 70% in size; note: potency is the fitted concentration of half-maximal effect
[5] = Viability counterscreen for antagonist of constitutive androstane receptor (CAR) against the NCATS DSHEA and TCM libraries (AID 1794837);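 note: compound exposure lasted 24 h before viability reading; 0% is about no effect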
Method in brief: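 Fluorescence from CellTiter-Fluor reports live-cell protease activity in HepG2-CYP2B6-hCAR cells treated for 24 h with substances alongside 48 uM CITCO.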

[6] = molecular target: Rap guanine nucleotide exchange factor 3 (Homo sapiens) (UniProt O95398); test: Confirmatory qHTS for antagonist of cAMP-regulated guanine nucleotide exchange factor 3 (EPAC1) (AID 1645880);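 note: plate controls were DMSO only for no effect and full effect of the ATA control for full effect; nearly all actives have a fitted effect of over 55% in size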
Method in brief: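 Released BODIPY-GDP fluoresces less than Rap1-bound BODIPY-GDP; the signal is followed at 480/540 nm at 5-min intervals over 30 min, after 5 min at room temperature. Reactions contain 100 nM EPAC1, 250 nM RAP1B-BODIPY-GDP and 50 uM GDP; results are normalized to ATA and DMSO.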

[7] = molecular target: Rap guanine nucleotide exchange factor 3 (Homo sapiens) (UniProt O95398); test: Confirmatory qHTS for agonist of cAMP-regulated guanine nucleotide exchange factor 3 (EPAC1) (AID 1645881);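 note: EPAC1 catalysed release of BODIPY-GDP from Rap1B seen as fluorescence loss; 100% = effect of cAMP agonist control; nearly all actives have a fitted effect of over 75% in size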
[8] = molecular target: Rap guanine nucleotide exchange factor 4 (Homo sapiens) (UniProt Q8WZA2); test: Confirmatory qHTS for agonist of cAMP-regulated guanine nucleotide exchange factor 4 (EPAC2) (AID 1645884);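 note: nucleotide exchange releases bodipy-GDP from Rap1 and this lowers its fluorescence; % is set by controls: 0 for no effect and ±100 for the full control effect; nearly all actives have a fitted effect of over 65% in size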
Rap guanine nucleotide exchange factor 4 (Homo sapiens), sequence (Q8WZA2 whole entry, looked up): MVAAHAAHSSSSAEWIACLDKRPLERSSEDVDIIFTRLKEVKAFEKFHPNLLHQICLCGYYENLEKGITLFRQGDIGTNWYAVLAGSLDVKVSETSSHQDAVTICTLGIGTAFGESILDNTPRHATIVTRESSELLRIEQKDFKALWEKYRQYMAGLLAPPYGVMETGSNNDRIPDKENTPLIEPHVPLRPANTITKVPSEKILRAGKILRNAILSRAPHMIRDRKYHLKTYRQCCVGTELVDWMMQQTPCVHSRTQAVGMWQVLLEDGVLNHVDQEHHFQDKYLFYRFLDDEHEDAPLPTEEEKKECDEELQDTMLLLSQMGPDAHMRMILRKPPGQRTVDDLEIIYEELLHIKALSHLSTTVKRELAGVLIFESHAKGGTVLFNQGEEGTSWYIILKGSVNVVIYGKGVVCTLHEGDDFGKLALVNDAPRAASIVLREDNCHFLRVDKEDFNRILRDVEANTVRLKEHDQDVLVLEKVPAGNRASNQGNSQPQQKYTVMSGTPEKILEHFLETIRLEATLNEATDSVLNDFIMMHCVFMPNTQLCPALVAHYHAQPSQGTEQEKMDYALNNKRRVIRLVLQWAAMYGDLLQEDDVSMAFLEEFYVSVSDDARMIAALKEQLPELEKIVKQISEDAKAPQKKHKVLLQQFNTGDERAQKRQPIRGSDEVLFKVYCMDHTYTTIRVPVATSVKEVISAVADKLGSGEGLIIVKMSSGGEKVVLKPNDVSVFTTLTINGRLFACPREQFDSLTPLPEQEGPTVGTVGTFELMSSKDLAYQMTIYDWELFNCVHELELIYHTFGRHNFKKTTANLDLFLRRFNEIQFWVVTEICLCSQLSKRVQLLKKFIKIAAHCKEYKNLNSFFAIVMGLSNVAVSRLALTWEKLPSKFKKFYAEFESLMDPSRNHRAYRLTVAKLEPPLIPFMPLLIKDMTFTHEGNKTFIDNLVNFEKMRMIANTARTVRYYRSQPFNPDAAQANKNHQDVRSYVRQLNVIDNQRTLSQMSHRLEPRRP

Cytochrome P450 2D6 (Homo sapiens), sequence (P10635 whole entry, looked up): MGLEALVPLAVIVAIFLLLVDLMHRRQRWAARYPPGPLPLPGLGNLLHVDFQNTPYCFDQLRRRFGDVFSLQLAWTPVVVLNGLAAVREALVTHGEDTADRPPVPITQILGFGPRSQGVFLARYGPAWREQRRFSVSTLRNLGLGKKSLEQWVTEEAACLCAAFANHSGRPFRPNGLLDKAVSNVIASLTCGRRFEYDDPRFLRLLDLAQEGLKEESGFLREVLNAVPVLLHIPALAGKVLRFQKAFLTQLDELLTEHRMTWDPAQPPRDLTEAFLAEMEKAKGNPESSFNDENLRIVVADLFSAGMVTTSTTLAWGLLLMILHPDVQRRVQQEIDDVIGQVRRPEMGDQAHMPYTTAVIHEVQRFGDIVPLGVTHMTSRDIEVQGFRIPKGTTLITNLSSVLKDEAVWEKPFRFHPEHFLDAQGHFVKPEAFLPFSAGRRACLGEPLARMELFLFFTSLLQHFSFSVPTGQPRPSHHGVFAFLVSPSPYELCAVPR
Cytochrome P450 2C9 (Homo sapiens), sequence (P11712 whole entry, looked up): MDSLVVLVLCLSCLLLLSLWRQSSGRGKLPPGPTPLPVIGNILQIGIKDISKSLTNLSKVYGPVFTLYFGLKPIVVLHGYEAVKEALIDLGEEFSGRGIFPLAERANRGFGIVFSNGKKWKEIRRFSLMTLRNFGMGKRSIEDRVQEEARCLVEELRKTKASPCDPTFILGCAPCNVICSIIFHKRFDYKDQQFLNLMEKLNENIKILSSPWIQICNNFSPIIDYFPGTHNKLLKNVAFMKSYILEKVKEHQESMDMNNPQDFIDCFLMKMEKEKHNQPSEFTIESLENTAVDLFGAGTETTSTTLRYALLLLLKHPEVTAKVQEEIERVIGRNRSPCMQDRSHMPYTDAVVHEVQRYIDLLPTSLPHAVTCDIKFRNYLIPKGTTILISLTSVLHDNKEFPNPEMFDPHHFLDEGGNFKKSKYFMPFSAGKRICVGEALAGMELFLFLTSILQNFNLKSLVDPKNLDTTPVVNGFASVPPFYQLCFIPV
Rap guanine nucleotide exchange factor 3 (Homo sapiens), sequence (O95398 whole entry, looked up): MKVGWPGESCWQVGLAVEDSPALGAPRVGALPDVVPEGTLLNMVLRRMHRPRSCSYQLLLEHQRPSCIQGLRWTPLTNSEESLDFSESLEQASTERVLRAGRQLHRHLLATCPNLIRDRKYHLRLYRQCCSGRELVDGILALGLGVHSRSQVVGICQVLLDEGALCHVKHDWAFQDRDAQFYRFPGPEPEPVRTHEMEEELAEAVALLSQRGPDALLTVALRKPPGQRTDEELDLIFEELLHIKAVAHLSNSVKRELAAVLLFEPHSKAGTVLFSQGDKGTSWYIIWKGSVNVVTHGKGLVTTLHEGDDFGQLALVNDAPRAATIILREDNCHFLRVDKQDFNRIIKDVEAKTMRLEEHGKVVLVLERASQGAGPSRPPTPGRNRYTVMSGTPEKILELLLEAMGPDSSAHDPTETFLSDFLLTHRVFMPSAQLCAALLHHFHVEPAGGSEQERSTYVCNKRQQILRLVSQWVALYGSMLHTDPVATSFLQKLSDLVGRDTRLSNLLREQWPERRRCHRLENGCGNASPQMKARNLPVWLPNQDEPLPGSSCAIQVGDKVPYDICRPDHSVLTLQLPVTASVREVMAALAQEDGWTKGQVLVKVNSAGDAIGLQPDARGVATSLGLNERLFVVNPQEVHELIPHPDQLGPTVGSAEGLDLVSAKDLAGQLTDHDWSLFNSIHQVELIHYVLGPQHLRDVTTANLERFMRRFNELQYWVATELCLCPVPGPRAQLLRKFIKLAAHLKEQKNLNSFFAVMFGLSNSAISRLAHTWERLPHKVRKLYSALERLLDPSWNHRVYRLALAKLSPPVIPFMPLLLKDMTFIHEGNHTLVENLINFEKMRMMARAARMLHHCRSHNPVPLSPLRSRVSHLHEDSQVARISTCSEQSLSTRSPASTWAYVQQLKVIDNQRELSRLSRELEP

S=c1[nH]c2ccccc2s1
active: Potency [1] 29.1 µM | Potency [2] 15.9 µM

CN(C)c1ccc(C(=C2C=CC(=[N+](C)C)C=C2)c2ccccc2)cc1
active: Potency [1] 8.71 µM | Potency [3] 0.0944 µM | Potency [4] 0.188 µM

C/C(=N\O)c1ccc(OCC(=O)N2CCCCC2)cc1
inactive: Potency [1] | Potency [2] | Potency [3] | Potency [4]

C=CCCCCCCCCC(=O)O
inactive: Potency [1] | Potency [2] | Potency [3] | Potency [4]

O=C(O)c1cc(O)c(O)c(O)c1
inactive: Potency [1] | Potency [2] | outcome [5]

C[N+]1(C)[C@@H]2CC(OC(=O)[C@H](CO)c3ccccc3)C[C@H]1[C@@H]1O[C@@H]12 (some centres undefined)
inactive: Potency [1] | Potency [3] | Potency [4]

O=C(O)c1ccccc1Nc1cccc(C(F)(F)F)c1
inactive: Potency [1] | Potency [2] | Potency [4] | Potency [6] | Potency [7] | Potency [8]

O=C(OCc1ccccc1)c1ccccc1
inactive: Potency [1] | Potency [2] | Potency [3] | Potency [4]

CO[C@@]1(NC(=O)Cc2cccs2)C(=O)N2C(C(=O)O)=C(COC(N)=O)CS[C@@H]21
inactive: Potency [1] | Potency [2] | Potency [3] | Potency [4]

O=C(Nc1ccc(C(=O)O)c(O)c1)c1ccccc1
active: Potency [1] 13.8 µM
inactive: Potency [3] | Potency [4]

CC(C)OC(=O)c1cc(C(=O)OC(C)C)cc([N+](=O)[O-])c1
inactive: Potency [3] | Potency [4]
active: Potency [1] 3.73 µM | Potency [2] 0.748 µM

O=C(O)Cc1cccc(-c2cc(CCCCCCc3ccc(O[C@H]4O[C@H](CO)[C@@H](O)[C@H](O)[C@@H]4O)c(-c4cccc(CC(=O)O)c4)c3)ccc2O[C@H]2O[C@H](CO)[C@@H](O)[C@H](O)[C@@H]2O)c1
inactive: activity change, negative = inhibition [1] -6.59% [at 0.91 µM] | activity change, negative = inhibition [2] 11.7% [at 0.91 µM] | activity change, negative = viability loss [3] 9.79% [at 0.588 µM] | outcome [4] inactive [at 0.588 µM]
